The campaign covered roughly 66,000 compounds. About 720 (1.1%) were called active. Rule as the data show it: active = normalised signal below about 0.5; inactive = the rest, inconclusive results apart. The entries come from a sample that favours actives as a whole.
What follows are compounds tested against Chromobox protein homolog 7 (Homo sapiens) (UniProt O95931) (assay: blockers of CBX7 binding to H3K27me3 peptide – biochemical, AlphaScreen, primary screen (AID 1224903)). Conditions: AlphaScreen His6-CBX7 / biotin-H3K27me3 peptide binding, stronger effect = lower value; z-score: measured here: z-score of CBX7 signal.
Chromobox protein homolog 7 (Homo sapiens), sequence (O95931 whole entry, looked up): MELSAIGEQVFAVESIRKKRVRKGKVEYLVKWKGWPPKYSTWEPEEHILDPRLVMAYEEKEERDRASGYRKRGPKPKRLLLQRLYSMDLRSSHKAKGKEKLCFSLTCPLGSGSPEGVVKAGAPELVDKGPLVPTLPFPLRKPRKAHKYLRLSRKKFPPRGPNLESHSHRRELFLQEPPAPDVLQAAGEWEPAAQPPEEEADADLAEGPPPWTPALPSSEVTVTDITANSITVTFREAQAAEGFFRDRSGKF

Compound | normalised signal (fraction of DMSO) | z-score
O=C(Nc1ccc(-c2nc3ccccc3o2)c(O)c1)c1ncn[nH]1 | 0.308 (active) | -19.7
Cc1ccc2c(c1)N(C(C)C(=O)NCc1ccc(F)cc1Cl)C(=O)CO2 (stereo unspecified) | 0.512 (inactive) | -8.83
Cc1ccc(Cc2cnc(CN(C)C)c(O)c2)cc1 | 0.477 (active) | -6.92
O=C(COc1ccc(Cl)cc1)NCc1nnc(SCC(=O)NCC2CCCO2)o1 (stereo unspecified) | 1.04 (inactive) | 1.76
COc1ccc(NC2CC(=O)N(Cc3ccccc3)C2=O)cc1 (stereo unspecified) | 1.18 (inactive) | 0.412
O=C(NC1CCCC1)c1nn2c(C(F)(F)F)cc(-c3ccc(F)cc3)nc2c1Cl | 1.08 (inactive) | 0.569
Cc1sc2ncn(CC(=O)NCC(=O)NCCCN3CCOCC3)c(=O)c2c1C | 1.08 (inactive) | 0.741
COc1ccc2[nH]c(C)c(CCNS(=O)(=O)c3cc(Br)ccc3OC)c2c1 | 0.363 (active) | -0.634
Cc1cccc(CCNC(=O)CCCNS(=O)(=O)c2ccc3c(c2)CCC(=O)N3)c1 | 1.06 (inactive) | 2.11
Cc1cc(C)nc(N=C(N)N2CCC(Cc3ccccc3)CC2)n1 | 0.97 (inactive) | -0.61
Clc1ccc2nc(-c3ccsc3)c(NC(c3ccccc3)c3ccccc3)n2c1 | 1.04 (inactive) | 1.58
COc1ccc(-n2c3c(cc(C(=O)NC(C)(C)C)c2=O)C(=O)CC(C)(C)C3)cc1 | 1.06 (inactive) | 0.667
COc1ccc(CCNC(=O)CCc2c(C)nc3c(c(C)nn3-c3ccc(C)cc3)c2C)cc1OC | 1.07 (inactive) | 1.56
CCN1CCCC1CNC(=O)c1ccc2c(c1)N(Cc1ccccc1)CCS2 (stereo unspecified) | 0.92 (inactive) | -0.106
CC(=O)N1CCc2cc(S(=O)(=O)N(CCO)Cc3ccccc3)ccc21 | 1.17 (inactive) | 1.75
COc1ccc(Cl)cc1NC(=O)C1c2cc(OC)c(OC)cc2C(=O)N(C)C1c1ccccc1F (stereo unspecified) | 1.06 (inactive) | 1.16
COc1ccc2c(c1OC)C(=O)N(c1ccc(O)cc1)C2 | 0.99 (inactive) | -0.11
CCCCc1ccc(NC(=O)CSc2nccn2-c2cccc(C)c2C)cc1 | 0.742 (inactive) | -0.258
Cc1ccc(OCC(=O)Nc2cccc(-c3nc4ncccc4o3)c2)cc1 | 1.02 (inactive) | 0.227
CCOC(=O)C1CCCN(c2c(N3CC(C)CC(C)C3)c(=O)c2=O)C1 (stereo unspecified) | 0.898 (inactive) | -2.3
Cc1ccccc1Cn1c(CCNC(=O)C(C)(C)C)nc2ccccc21 | 1.12 (inactive) | 1.79
O=C(Nc1ccccc1F)c1cc2c(s1)-c1ccccc1OC2 | 1.53 (inactive) | 15.1
CCCN1C(=O)C(O)(CC(=O)c2ccc(CC)cc2)c2cc(Br)ccc21 (stereo unspecified) | 0.0492 (active) | -1.07

Reference: PubChem BioAssay AID1224903 (Bradner/Qi Labs at DFCI, 2016)
